# Out of some 220,000 compounds screened, about 2,000 (0.91%) were called active. Inconclusive results (about 2%) are left out. Rule as the data show it: inconclusive = inhibition above about 80% without an active follow-up result; inactive = below that; test concentration not stated here. Only a sample is shown. Entries with a potency or affinity are not part of this list.
# Assay: M. tuberculosis H37Rv growth inhibitors, H37Rv strain (AID 1626);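 also: bacteria incubated seven days before Alamar blue readout; 0% = bacteria only wells and 100% = bacteria with antibiotic wells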
# Details: active compounds read high, concentration not given here
row,Structure (SMILES),inhibition
1,CCNC(=O)COC(=O)CNC(=O)c1cc(Cl)cc([N+](=O)[O-])c1,-10% (inactive)
2,CN(C)C(=O)Oc1ccc(Cl)c2cccnc12,-4.68% (inactive)
3,O=C(Oc1ccc(Cl)c2cccnc12)N1CCCCC1,4.79% (inactive)
4,CCCC(=O)Nc1ccc(NC(=O)c2ccccc2Cl)nc1,7.45% (inactive)
5,O=C(N/N=C/C=C\c1ccc([N+](=O)[O-])cc1)c1cccnc1,-15.7% (inactive)
6,O=C1/C(=C/c2cccnc2)Oc2cc(OS(=O)(=O)c3ccc(Cl)cc3)ccc21,13.6% (inactive)
7,Cc1ccc(S(=O)(=O)Oc2ccc3c(c2)O/C(=C\c2cccnc2)C3=O)cc1,-0.74% (inactive)
8,CS(=O)(=O)Oc1ccc2c(c1)O/C(=C\c1cccnc1)C2=O,-6.08% (inactive)
9,O=C1/C(=C/c2ccncc2)Oc2cc(OS(=O)(=O)c3ccccc3)ccc21,21.6% (inactive)
10,Cc1ccc2[nH]cc(C(=O)CN3CCOCC3)c2c1,-4.26% (inactive)
11,COc1ccc(C2C3=C(CCCC3=O)Nc3n[nH]c(C)c32)cc1OC (centres undefined),-5.11% (inactive)
12,CCOC(=O)CSc1nnc(CNc2cccc(Cl)c2)n1-c1ccccc1,5.48% (inactive)
13,N#Cc1nc(-c2ccc(OCc3ccc(Cl)cc3)cc2)oc1NCCCn1ccnc1,-1.04% (inactive)
14,N#Cc1nc(-c2ccc(OCc3ccccc3)cc2)oc1NCCCn1ccnc1,4.85% (inactive)
15,Cc1cccc(C)c1Nc1nnc(SCc2cn3cccc(C)c3n2)s1,-7.42% (inactive)
16,COc1ccc(-c2cc(=Nc3ccc(C)cc3)c3ccccc3o2)cc1,12.8% (inactive)
17,COc1ccc(-c2cc(=Nc3ccccc3)c3cc(C)ccc3o2)cc1,17.7% (inactive)
18,O=C(CNC(=O)c1ccco1)Nc1ccc(S(=O)(=O)N2CCCC2)cc1,-5.82% (inactive)
19,CN(C)CCCN(C(=O)CCc1ccccc1)c1nc2ccc(F)cc2s1,7.03% (inactive)
20,Cc1ccc2nc(N(CCCN(C)C)C(=O)CCc3ccccc3)sc2c1,9.45% (inactive)
21,O=C1NC(c2ccccc2)=NC1(NS(=O)(=O)c1ccc(Cl)cc1)C(F)(F)F (centres undefined),7.08% (inactive)
22,O=C(c1cccs1)c1coc2ccc(O)cc12,51% (inactive)

row,Structure (SMILES),inhibition
1,O=C(c1coc2ccc(O)c(CN3CCOCC3)c12)C1CC1,4.13% (inactive)
2,COc1ccc(OC)c(C(=O)c2coc3ccc(O)cc23)c1,-1.33% (inactive)
3,O=C(c1ccc(Cl)cc1)c1coc2ccc(O)cc12,-6.06% (inactive)
4,CN1CC(=O)N(CC(=O)Nc2ccc(F)cc2)c2ccccc2C1=O,-5.02% (inactive)
5,COc1ccc(C(=O)Nn2c(CCC(=O)O)ccc2-c2ccc(C)cc2)cc1OC,-3.08% (inactive)
6,Cc1cccc(N2CCN(C(=O)N3CCOCC3)CC2)c1C,-3.5% (inactive)
7,Cc1nn(C)c(C(=O)NNC(=S)NC2CCCCC2)c1Br,10.2% (inactive)
8,Cc1ccc(NC(=O)COC(=O)CCNS(=O)(=O)c2ccc(C)c(C)c2)cc1,-0.05% (inactive)
9,CCN(CC)c1ccc(/C=C(/C#N)c2nc3ccc(C)cc3[nH]2)c(OC(C)C)c1,16.2% (inactive)
10,CCCOc1cc(N(CC)CC)ccc1/C=C(/C#N)c1nc2ccc(C)cc2[nH]1,61.6% (inactive)
11,FC(F)(F)c1ccc(CN2C[C@@H]3C(c4ccccc4)C4(c5cccnc5)CC3(C4)[C@H]2c2ccccc2)cc1 (some centres undefined),20.3% (inactive)
12,COc1ccccc1S(=O)(=O)CC(O)COc1ccc(C#N)cc1 (centres undefined),-1.05% (inactive)
13,Cc1nccn1CC(=O)N/N=C/c1c[nH]c2ccccc12,3.79% (inactive)
14,COC(=O)c1ccc(OC(=O)CCN2c3ccccc3Sc3ccccc32)cc1,1.13% (inactive)
15,O=C(CCN1c2ccccc2Sc2ccccc21)Oc1ccccc1,22.8% (inactive)
16,CSCCC(NC(=O)c1ccccc1)c1nc(-c2ccccc2)no1 (centres undefined),2.56% (inactive)
17,CCOc1cc(Br)ccc1S(=O)(=O)N1CCC(C(N)=O)CC1,-1.13% (inactive)
18,Cc1cccc(N=Nc2c(C)c(C#N)c(O)[nH]c2=O)c1,-1.05% (inactive)
19,CCOC(=O)c1ccc(N=Nc2c(C)c(C#N)c(O)[nH]c2=O)cc1,86.6% (inactive)
20,Cc1ccc(C)c2[nH]c(=O)c(CN(CC3CCCO3)C(=S)NCc3ccco3)cc12 (centres undefined),1.36% (inactive)
21,c1ccc(COc2ccc(CNn3cnnc3)cc2)cc1,-2.39% (inactive)
22,COc1cccc(-c2nc(Oc3cccc(C)c3C)c3ccccc3n2)c1O,-7.68% (inactive)

row,Structure (SMILES),inhibition
1,Cc1nc(SCC(=O)NCc2ccccc2)c2oc3ccccc3c2n1,-1.12% (inactive)
2,CCOC(=O)N1C2=NC(C(=O)OC)=C(C(=O)OC)[C@@H]3N(Cc4ccccc4)c4ccccc4[C@]23C[C@H]1C(=O)OC,-6.13% (inactive)
3,Cc1ccc(C(=O)c2cn(-c3ccc(F)c(Cl)c3)nn2)cc1,0.59% (inactive)
4,Cc1ccc(-n2cnnn2)cc1Cl,-4.47% (inactive)
5,O=C(c1cn(-c2ccc(Cl)c(Cl)c2)nn1)C1CC1,12.8% (inactive)
6,CN1CCN(c2ccc(C(=O)c3ccc(F)cc3)cc2)CC1,1.19% (inactive)
7,Cc1c(-n2c(O)c(C3=c4ccccc4=NC3=O)sc2=O)c(=O)n(-c2ccccc2)n1C,1.59% (inactive)
8,N/C(=N\OC(=O)c1cc(Cl)ccc1Cl)c1ccncc1,-3.7% (inactive)
9,CS(=O)(=O)N(Cc1ccc(Cl)cc1)c1ccc(C(=O)N/N=C/c2cc3ccccc3nc2Cl)cc1,-6.17% (inactive)
10,Cc1ccc(-n2nnnc2SCC(=O)Nc2sccc2C#N)cc1,0.42% (inactive)
11,O=C(CN1C(=O)CCC1=O)NCC12CC3CC(CC(C3)C1)C2,0.8% (inactive)
12,Cc1ccc(N/C=C(\C#N)c2ccc(OCCCF)cc2)cc1,7.98% (inactive)
13,Cc1nn(Cc2ccccc2Cl)c2sc(C(=O)NC(C)(C)C)cc12,7.48% (inactive)
14,CCC(CC)NC(=O)c1cc2c(C)nn(Cc3ccccc3Cl)c2s1,-6.17% (inactive)
15,COc1ccc(NC(=O)c2c(Cl)nc3ccccn23)cc1,-0.46% (inactive)
16,CC(C)(C)c1ccc(C(=O)OCCNC(=O)c2c(Cl)nc3ccccn23)cc1,-10.6% (inactive)
17,Cc1nc2ccccn2c1C(=O)N/N=C/c1ccc2c(c1)OCO2,1.58% (inactive)
18,Cc1nc2ccccn2c1C(=O)NCc1cccnc1,-10.5% (inactive)
19,O=C(NCc1ccc2c(c1)OCO2)c1cnc2ccccn2c1=O,-8.83% (inactive)
20,CCNC(=O)c1c(C)nc2ccccn12,-9.74% (inactive)

# Reference: PubChem BioAssay AID1626 (SRMLSC, 2009)
